# Shown are actives, neighbours in structure and some others; about 2.8% of the full set was active somewhere.
# CtBP-E1A inh: qHTS Assay for Inhibitors of the CtBP/E1A Interaction; activity change, % (test concentration not listed); 340,000 compounds, 0.49% hits; CtBP / adenovirus E1A interaction (AlphaScreen); AlphaScreen GST-E1A/His-CtBP binding, 1536-well; hits give low values; in the data active means activity change below about -65%; inconclusive means mostly about -30% to -63%
#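 AlphaScreen with 125 nM GST-E1A and 125 nM His-CtBP (5X stocks) in Tris pH 8.0, 300 mM NaCl, BSA, Tween 20, TCEP. Compounds preincubated 2 h at 37 deg C, then glutathione donor/nickel acceptor beads added for 1 h at 37 deg C in dark.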
# Six1-Eya2 blk: qHTS Assay for Inhibitors of the Six1/Eya2 Interaction; Homeobox protein SIX1 (Homo sapiens) + Protein phosphatase EYA2 (Homo sapiens), …; AlphaScreen GST-Six1/His-Eya2 binding, biochemical; hits give low values; activity change, % (test concentration not listed); 360,000 compounds, 0.56% hits; in the data active means activity change below about -65%; inconclusive means mostly about -30% to -63%
# Target sequence (O00167 whole entry, looked up): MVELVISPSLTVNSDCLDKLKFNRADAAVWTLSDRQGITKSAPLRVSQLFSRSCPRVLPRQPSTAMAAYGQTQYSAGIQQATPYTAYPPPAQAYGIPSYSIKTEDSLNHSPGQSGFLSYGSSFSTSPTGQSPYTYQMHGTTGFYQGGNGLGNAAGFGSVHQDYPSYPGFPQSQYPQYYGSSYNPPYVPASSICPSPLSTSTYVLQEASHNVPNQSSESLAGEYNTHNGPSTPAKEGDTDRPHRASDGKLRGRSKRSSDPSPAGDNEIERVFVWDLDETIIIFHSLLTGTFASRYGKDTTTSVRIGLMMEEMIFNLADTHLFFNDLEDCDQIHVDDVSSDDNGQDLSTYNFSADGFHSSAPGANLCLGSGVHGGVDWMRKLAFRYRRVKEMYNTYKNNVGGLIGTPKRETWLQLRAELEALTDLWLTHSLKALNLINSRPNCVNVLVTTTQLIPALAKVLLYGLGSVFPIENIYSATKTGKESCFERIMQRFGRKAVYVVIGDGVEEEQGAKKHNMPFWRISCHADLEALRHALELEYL
# Target sequence (Q15475 whole entry, looked up): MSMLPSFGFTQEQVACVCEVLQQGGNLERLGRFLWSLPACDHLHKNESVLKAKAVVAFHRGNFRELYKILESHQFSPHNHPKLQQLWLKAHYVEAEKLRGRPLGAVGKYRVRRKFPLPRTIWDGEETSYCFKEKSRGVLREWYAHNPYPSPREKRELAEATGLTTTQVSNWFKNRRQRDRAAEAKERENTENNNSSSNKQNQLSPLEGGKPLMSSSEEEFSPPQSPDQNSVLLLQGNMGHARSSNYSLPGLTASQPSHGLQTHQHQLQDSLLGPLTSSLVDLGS
#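 AlphaScreen with GST-Six1 and His-Eya2 (5X mix: 250 nM and 500 nM), glutathione donor and nickel acceptor beads; buffer 50 mM Tris pH 8.0, 300 mM NaCl, 1 mM TCEP; 1 h at 37 C in the dark.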
# ATXN2 expr inh: Primary qHTS for Inhibitors of ATXN expression; Potency, µM (highest dose often 57 µM), actives largely listed as inhibitors; 360,000 compounds, 0.72% hits; HEK-293 ATXN2-luciferase reporter, luminescence, 24 h; further: nearly all actives have a fitted effect of over 55% in size
#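 qHTS (up to 57 uM final) was run with 24 h compound exposure of reporter cells at 37 °C. Each well was multiplexed: SteadyGlo luminescence measured ATXN2-luciferase expression after a fluorogenic Gly-Phe-AFC viability readout (25 uM final).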
# TGFb SMAD3 inh: qHTS for Inhibitors of TGF-b; AID 588855, 2011; 410,000 compounds, 1.2% hits; Potency, µM (highest dose often 46.1 µM), most hits filed as inhibitors; HepG2 CAGA-GFP TGF-b/SMAD3 reporter, GFP fluorescence, 18 h; TGF-beta stimulated, 500 pg/mL final; further: nearly all actives have a fitted effect of over 65% in size
#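 Inhibition of TGF-beta-driven CAGA-GFP reporter expression in HEPG2 cells is measured by cellular GFP fluorescence after 18 h stimulation with 500 pg/mL recombinant TGF-beta in 1% FBS medium at 37 degrees C.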
# S2 tox: Viability Counterscreen for Primary qHTS for Inhibitors of ATXN expression | S2 cells (HEK-293 line with an ATXN2-luciferase reporter) viability, CellTiter-Fluor protease fluorescence, 24 h | Potency, µM (doses to about 56.7 µM), most hits filed as cytotoxic | 400,000 compounds, 0.49% hits; further: nearly all actives have a fitted effect of over 40% in size
# HepG2 viability: qHTS for Inhibitors of TGF-b: Cytotox Counterscreen; Potency, µM (doses to about 46.1 µM), hits mostly cytotoxic; HepG2 CAGA-GFP viability, ATP luminescence, 18 h; AID 588856, 2011; 410,000 compounds, 0.76% hits
#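 CellTiter-Glo luminescence gave cytotoxicity after 18 hours at 37 degrees C. The cells were HepG2 CAGA-GFP in 1% FBS DMEM, stimulated with 500 pg/mL TGF-beta after compound addition. %Activity was normalised to no-cell wells (complete cell-killing) and DMSO (no toxicity), and curves were fitted and classified.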
# A number is an active result; 0 = inactive; ? = inconclusive; - = no result given; [ ] = dose if it differs, or a comment. Unless noted, the call rests on the fitted dose curve; in most records, active means well fitted curve in the direction sought with a large enough effect; inconclusive means small, poorly fitted or top-dose-only effect, or another doubt; inactive means no such curve, though single readings can be large; an effect the other way counts as inactive or inconclusive.
SMILES,CtBP-E1A inh,Six1-Eya2 blk,ATXN2 expr inh,TGFb SMAD3 inh,S2 tox,HepG2 viability
Cc1ccn2c(NC3CCCC3)c(-c3ccccn3)nc2c1,-80.0,-66.0,0,?,?,0
CC1(C)NC(=O)N(CCC(=O)Nc2ccc(C(C)(C)C)cc2)C1=O,0,0,-,0,?,0
COc1ccc(C(=O)NC(=S)Nc2ccc(CN3CCOCC3)cc2)cc1Br,-,?,-,11µM,?,0
O=C1C(=Cc2cn(-c3ccccc3)nc2-c2ccc(OCc3ccccc3F)cc2)SC(=S)N1CCS(=O)(=O)O,0,-70,0,0,?,0
CCn1c2ccccc2c2cc(/C=C(/C#N)C(N)=S)ccc21,0,0,3.55µM,3.98µM,?,0
COCCCNC(=O)C1CCN(C(=O)c2cc3sccc3n2Cc2ccc(F)cc2)CC1,0,0,0,0,0,0
O=C(Nc1nc2c(s1)CCCC2)c1cccs1,0,0,0,0,0,10µM
CC(CCC(=O)NN)C1CCC2C3CCC4CC(O)CCC4(C)C3CCC12C (configuration not stated),0,0,0,0,0,0
Cc1ccc(C(C)C)c(OCc2ccc(C(=O)N/N=C/c3ccc(O)cc3O)cc2)c1,0,0,10µM,?,?,0
O=C1C(=O)c2cccnc2-c2ncccc21,-80,-83,0.5µM,1.4µM,0.4µM,2µM
CC(C)OP(=O)(OC(C)C)/C(C=O)=N\Nc1ccc([N+](=O)[O-])cc1,-,0,-,?,28µM,0
COc1ccc(OC)c(NC(=O)CSc2nc3[nH]c(=O)cc(O)c3s2)c1,-,0,-,0,-,0
COc1cc2ncnc(NCc3ccc(C)o3)c2cc1OC,0,0,0,0,0,0
Cc1cccc(CNC(=O)CN2C(=O)CCCc3ccccc32)c1,-,-,-,0,-,0
Cc1cc([N+](=O)[O-])ccc1NCc1ccccc1,0,0,0,0,0,0
Cc1ccc(NC(=O)CN(C)C(=O)Cc2coc3cc(C)c(C)cc23)cc1,0,0,0,0,0,0
O=C(Cn1nc2ccccc2n1)N/N=C/c1cc([N+](=O)[O-])ccc1O,-,?,20µM,0,?,0
COc1c(C)cccc1C(=O)Nc1ccc(N2CCN(C(=O)c3ccccc3C)CC2)cc1,0,0,20µM,?,?,0
COc1ccc(/C=C/C(=O)Oc2ccc(C)cc2)cc1,-70.2,0,?,0,0,0
Cc1cc(C)nc(Nc2nc(C(N)CCc3ccccc3)cs2)n1 (configuration not stated),0,0,?,?,?,0
COc1ccc(O)c(CN2CCOc3c(cc(-c4cccc(OC)n4)cc3OC)C2)c1,-,-,-,-,0,-
Cn1c(=O)[nH]c(=O)c2[nH]c(N(Cc3ccccc3)Cc3ccccc3)nc21,0,0,?,11µM,?,13µM
Cn1c(NN)nc2sc3c(c2c1=O)CC(C)(C)OC3,-76.6,?,?,?,?,0
Cc1ccc(-c2nn3c(C)nnc3s2)cc1NC(=O)c1ccc(-c2ccc(Cl)cc2Cl)o1,0,0,8.91µM,?,-,0
COc1ccc(Nc2cc3n(c(=O)n2)CCc2cc(OC)c(OC)cc2-3)cc1,?,-79,0,0,?,0
SMILES,CtBP-E1A inh,Six1-Eya2 blk,ATXN2 expr inh,TGFb SMAD3 inh,S2 tox,HepG2 viability
COc1ccc(C2CC(=O)Oc3c(C(CCN4CCCC(C)C4)c4ccc(N(C)C)cc4)c(OC)cc(OC)c32)cc1 (configuration not stated),?,?,0,0,8.91µM,0
Cc1[nH]n(-c2ccccc2)c(=O)c1/C=N/O,0,0,0,0,0,0
O=C(N/N=C/c1cccc(O)c1)c1ccc(NC(=O)C2CCCCC2)cc1,0,0,0,0,0,0
COc1cccc(NS(=O)(=O)c2ccc3c(c2)[C@H]2C=CC[C@H]2[C@@H](c2ccccc2Cl)N3)c1,-,-,0,11µM,0,0
CCOC(=O)C(CC)(CC)C(=O)/C=C/c1cccc(Br)c1,0,0,?,14.1µM,?,0
CCCCCCN1C[C@H](n2cc(C3CC3)nn2)[C@@H](O)C[C@@H]1c1ccc(OC)cc1,0,0,?,?,25µM,0
O=C(CSc1ccc(-c2ccccn2)nn1)NCc1ccccc1,?,-76,-,0,0,0
COc1ccc(/C=C(\C#N)c2nc3ccccc3n2C)c(OC)c1,-,-,0,0,?,0
CCc1ccc(S(=O)(=O)Nc2cc(SCC(=O)O)c(O)c3ccccc23)cc1,-,0,-,?,0,17.8µM
COC(=O)c1c(NC(=O)C(C)(C)C)sc2c1C(C(=O)OC)CC2 (configuration not stated),0,0,0,0,0,0
CCCCNC(=O)c1cc(-c2ccc(OC)cc2)nc2n[nH]c(-c3cccc([N+](=O)[O-])c3)c12,-,-,0,0,0,0
O=C(NCCN1CCOCC1)c1cnn(-c2nccc(-c3ccccc3C(F)(F)F)n2)c1C1CC1,-,-,-,-,0,-
CC(C)Cc1ccc(C(C)CC2=CCC(CN(C)C)C2=O)cc1 (configuration not stated),0,0,?,?,-,7.94µM
COc1ccccc1/C=C/C=N/n1c(-c2ccccn2)n[nH]c1=S,-,-67.5,-,0,0,0
C=CCSc1nc2ccccc2n1C(=O)/C=C/c1ccc(OC)c(OC)c1,0,0,14µM,0,10µM,0
CN(C)c1ccc(/C=C2\SC(=O)N(CCc3nnc(N)s3)C2=O)cc1,0,0,4µM,0,0,0
CCOC(=O)[C@H](CCc1ccccc1)N[C@@H](C)C(=O)N1CCCC1C(=O)O (some centres not stated),-,-,0,-,-,-
O=C(/C=C/c1ccco1)NCC(=O)N/N=C/c1ccccc1[N+](=O)[O-],-,0,-,?,0,0
O=C(NN1CCCC1)NS(=O)(=O)c1ccc(Cl)cc1,-,-,0,-,0,-
O=C(/C=C/c1ccc(F)cc1)NC(=S)NNC(=O)c1cnccn1,-81.2,-90.2,?,0,?,0
CCc1ccc(NC(=O)CCNS(=O)(=O)c2ccc3c(c2)CCCC(=O)N3)cc1,-,-,0,0,0,0
NC(=O)CC(NC(=O)Cc1cccc2ccccc12)c1ccc(N2CCCCCC2)c([N+](=O)[O-])c1 (configuration not stated),0,0,0,0,?,0

# Screening results deposited in PubChem BioAssay by National Center for Advancing Translational Sciences (NCATS).
